Measurements taken from PubChem BioAssay (Tox21).
Results filed as inconclusive are left out. The source made the active and inactive calls. Unless noted, calls come from the whole dose curve.

What was measured:
[1] = Nuclear factor erythroid 2-related factor 2/antioxidant responsive element (Nrf2/ARE) small molecule agonists: qHTS cell viability counter screen in human keratinocytes (AID 1919968; active = well fitted curve in the direction sought with a large enough effect in the repeat runs; an effect the other way counts as inactive or inconclusive; note: nearly all actives have a fitted effect of over 55% in size)
Summary of the method: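 Seed 1,500 KeratinoSens cells per well, then incubate 5 h at 37 C/5% CO2. Add compounds in DMSO and incubate 23 h. Add CellTiter-Fluor, wait 1 h and read fluorescence.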

[2] = Nuclear factor erythroid 2-related factor 2/antioxidant responsive element (Nrf2/ARE) small molecule agonists: luciferase reporter gene qHTS assay in human keratinocytes (AID 1919969); note: nearly all actives have a fitted effect of over 35% in size
[3] = target: Gonadotropin-releasing hormone receptor (Homo sapiens) (UniProt P30968); experiment: Human gonadotropin-releasing hormone receptor (GnRHR) small molecule agonists, calcium flux assay in GnRHR-HEK293 cells (AID 1920063); note: nearly all actives have a fitted effect of over 35% in size
Gonadotropin-releasing hormone receptor (Homo sapiens), sequence (P30968 whole entry, looked up): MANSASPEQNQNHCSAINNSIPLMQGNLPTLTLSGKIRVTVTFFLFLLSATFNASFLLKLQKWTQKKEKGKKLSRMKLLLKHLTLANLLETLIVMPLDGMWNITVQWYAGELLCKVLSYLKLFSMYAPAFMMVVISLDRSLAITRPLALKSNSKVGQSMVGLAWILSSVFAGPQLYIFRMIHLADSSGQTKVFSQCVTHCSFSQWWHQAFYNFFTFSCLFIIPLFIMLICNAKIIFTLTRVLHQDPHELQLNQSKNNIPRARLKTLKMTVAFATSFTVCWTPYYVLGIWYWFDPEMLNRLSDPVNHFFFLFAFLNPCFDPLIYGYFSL
Summary of the method: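 Cells: HEK293 stably expressing human GnRHR. Steps: overnight (18 h) culture, 1 h calcium dye loading at 37 C, compound addition, kinetic fluorescence read at 480/540 nm. Each compound tested at 15 concentrations in triplicate.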

[4] = target: KiSS-1 receptor (Homo sapiens) (UniProt Q969F8); experiment: Human kisspeptin (KISS1R) small molecule agonists, calcium flux assay in KISS1R-HEK293 cells (AID 1920064; active = well fitted curve in the direction sought with a large enough effect in the repeat runs; an effect the other way counts as inactive or inconclusive)
KiSS-1 receptor (Homo sapiens), sequence (Q969F8 whole entry, looked up): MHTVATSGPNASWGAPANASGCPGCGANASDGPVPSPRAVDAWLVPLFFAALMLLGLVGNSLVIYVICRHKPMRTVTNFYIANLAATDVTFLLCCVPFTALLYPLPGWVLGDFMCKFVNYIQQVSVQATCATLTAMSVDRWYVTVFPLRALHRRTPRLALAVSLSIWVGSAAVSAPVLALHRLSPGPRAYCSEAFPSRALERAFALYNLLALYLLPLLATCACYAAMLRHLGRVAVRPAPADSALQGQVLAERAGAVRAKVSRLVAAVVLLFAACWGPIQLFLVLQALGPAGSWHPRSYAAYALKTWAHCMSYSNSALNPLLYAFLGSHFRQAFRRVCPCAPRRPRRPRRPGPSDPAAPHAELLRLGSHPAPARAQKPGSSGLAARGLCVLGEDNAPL
Summary of the method: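 Cells plated and incubated 18 h; dye added, 1 h at 37 C; compounds in DMSO pinned in; signal read at 480/540 nm every second for 3 min. Each compound tested at 15 concentrations in triplicate.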

[5] = G protein-coupled receptor (GPCR) small molecule agonists, calcium flux assay: HEK293 wild type cell line counter screen (AID 1920065)
Summary of the method: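 Counter-screen of the Tox21 10K library for non-specific calcium release: dye-loaded cells received compounds in DMSO and were monitored by kinetic fluorescence (480/540 nm, 3 min). Fifteen concentrations, run in triplicate.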

[6] = p53 small molecule agonists, cell-based qHTS assay with human liver microsomes (AID 1963577)
Summary of the method: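 Fluorescence of the beta-lactamase reporter in p53RE-bla cells, detected with LiveBLAzer substrate (2 h, room temperature, dark), served as the read-out after 16 h compound exposure at 37 C with human liver microsomes and NADPH, each 0.5 mg/mL final.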

[7] = p53 small molecule agonists, cell-based qHTS assay with rat liver microsomes (AID 1963578)
Summary of the method: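 Cells carrying a p53 response element–beta-lactamase reporter were plated and rested 5 h, then dosed with compound in DMSO plus rat liver microsomes and NADPH, each at 0.5 mg/mL final. After 16 h at 37 C, LiveBLAzer substrate was added for 2 h.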

[8] = p53 small molecule agonists, cell-based qHTS assay with human liver microsomes: qHTS cell viability counter screen (AID 1963579); note: nearly all actives have a fitted effect of over 45% in size
Summary of the method: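 Cytotoxicity counter screen: p53RE-bla, 4,000 cells/well; 5 h settle, 37 C/5% CO2; cpd + HLM 0.5 mg/mL + NADPH 0.5 mg/mL (final); 16 h, 37 C; CellTiter-Glo, 30 min RT, luminescence.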

[9] = p53 small molecule agonists, cell-based qHTS assay with rat liver microsomes: qHTS cell viability counter screen (AID 1963580); note: nearly all actives have a fitted effect of over 45% in size
Summary of the method: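 Intracellular ATP, by CellTiter-Glo luminescence, defines viability. HCT-116 p53RE-bla cells, 4,000 per well, were compound-treated in the presence of rat liver microsomes and NADPH for 16 h at 37 C.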

[10] = p53 small molecule agonists, cell-based qHTS assay: qHTS cell viability counter screen (AID 1963581); note: nearly all actives have a fitted effect of over 45% in size
Summary of the method: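 Cells: HCT-116 with p53 response element-driven beta-lactamase. Treatment: 16 h, 37 C, compounds in DMSO. Read: CellTiter-Glo luminescence after 30 min RT.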

[11] = p53 small molecule agonists, cell-based qHTS assay (AID 1963582; active = well fitted activation curve with a large enough effect in the signal ratio in the repeat runs, not every such curve was filed as active; the % refers to the signal ratio)
Summary of the method: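 Quantitative HTS in p53RE-bla cells: after a 5 h settling period, compounds delivered in DMSO were left on cells for 16 h at 37 C, and reporter induction was measured as fluorescence following 2 h substrate loading.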

[12] = target: 5-hydroxytryptamine receptor 2A (Homo sapiens) (UniProt P28223); experiment: 5-hydroxytryptamine receptor 2A (HTR2A) small molecule antagonists, cell-based qHTS assay (AID 1963586); note: nearly all actives have a fitted effect of over 45% in size
5-hydroxytryptamine receptor 2A (Homo sapiens), sequence (P28223 whole entry, looked up): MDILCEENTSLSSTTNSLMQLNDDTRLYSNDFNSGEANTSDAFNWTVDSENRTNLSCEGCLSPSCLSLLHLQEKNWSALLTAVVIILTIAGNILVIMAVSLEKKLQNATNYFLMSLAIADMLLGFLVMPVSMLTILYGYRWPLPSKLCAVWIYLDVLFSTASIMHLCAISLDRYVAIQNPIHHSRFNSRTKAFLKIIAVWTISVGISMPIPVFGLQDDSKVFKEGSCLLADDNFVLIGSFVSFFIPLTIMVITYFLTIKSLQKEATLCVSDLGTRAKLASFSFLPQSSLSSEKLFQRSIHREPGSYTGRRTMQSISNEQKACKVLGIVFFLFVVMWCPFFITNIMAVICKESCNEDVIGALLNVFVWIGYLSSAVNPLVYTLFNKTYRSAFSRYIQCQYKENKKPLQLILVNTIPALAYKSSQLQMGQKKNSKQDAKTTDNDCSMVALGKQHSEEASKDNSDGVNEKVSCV
Summary of the method: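 Antagonist-mode intracellular calcium assay: DOI (4 nM) added after 5 min compound pre-incubation at room temperature to dye-loaded HTR2A-CHO cells. Fluorescence followed for 3 min, sampled every second.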

[13] = target: 5-hydroxytryptamine receptor 2A (Homo sapiens) (UniProt P28223); experiment: 5-hydroxytryptamine receptor 2A (HTR2A) small molecule agonists, cell-based qHTS assay (AID 1963587); note: nearly all actives have a fitted effect of over 30% in size
Summary of the method: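 Kinetic calcium-flux fluorescence (2 min, 1 sec intervals) after compound addition in agonist mode. HTR2A-CHO cells were cultured 18 h, then dye-loaded 1 h at 37 C.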

[14] = target: Muscarinic acetylcholine receptor M1 (Homo sapiens) (UniProt P11229); experiment: Cholinergic receptor muscarinic 1 (CHRM1) small molecule antagonists, cell-based qHTS assay (AID 1963588); note: nearly all actives have a fitted effect of over 40% in size
Muscarinic acetylcholine receptor M1 (Homo sapiens), sequence (P11229 whole entry, looked up): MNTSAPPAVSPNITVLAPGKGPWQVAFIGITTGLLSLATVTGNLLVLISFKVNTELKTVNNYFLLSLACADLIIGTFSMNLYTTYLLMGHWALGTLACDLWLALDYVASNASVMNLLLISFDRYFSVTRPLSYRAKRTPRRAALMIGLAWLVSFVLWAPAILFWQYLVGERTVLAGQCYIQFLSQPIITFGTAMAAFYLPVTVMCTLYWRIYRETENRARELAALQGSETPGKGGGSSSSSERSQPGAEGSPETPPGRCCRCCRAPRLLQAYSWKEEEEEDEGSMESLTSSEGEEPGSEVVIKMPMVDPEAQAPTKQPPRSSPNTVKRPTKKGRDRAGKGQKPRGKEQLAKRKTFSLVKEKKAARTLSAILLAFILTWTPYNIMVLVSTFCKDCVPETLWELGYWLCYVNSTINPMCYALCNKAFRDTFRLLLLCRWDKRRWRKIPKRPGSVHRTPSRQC
Summary of the method: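 CHRM1-CHO calcium-flux assay, antagonist mode. Cells were seeded 18 h, dye-loaded 1 h at 37 C and given compound for 5 min at RT, then acetylcholine was added at 50nM. FDSS fluorescence was read 3 min; 15 concentrations, three runs.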

[15] = target: Muscarinic acetylcholine receptor M1 (Homo sapiens) (UniProt P11229); experiment: Cholinergic receptor muscarinic 1 (CHRM1) small molecule agonists, cell-based qHTS assay (AID 1963589); note: nearly all actives have a fitted effect of over 35% in size
Summary of the method: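 Agonist-mode qHTS in CHO cells stably carrying human muscarinic M1. Intracellular calcium is tracked by fluorescence every second after compound transfer; each compound runs at 15 concentrations in three independent runs.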

[16] = cAMP Responsive Elements (CRE) small molecule agonists, cell-based qHTS assay (AID 1963590)
Summary of the method: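 Agonist mode qHTS in CRE-bla HEK 293T cells: compounds dosed from DMSO for 3 h at 37 C/5% CO2, followed by LiveBLAzer B/G FRET substrate for 2 h at room temperature.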

[17] = cAMP Responsive Elements (CRE) small molecule antagonists, cell-based qHTS assay (AID 1963591; active = well fitted inhibition curve with a large enough effect in the signal ratio in the repeat runs, not every such curve was filed as active; the % refers to the signal ratio)
Summary of the method: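 Antagonist mode: test compounds are co-incubated with the adenylyl cyclase activator NKH477 (0.25 uM final) on CRE-bla HEK293T cells for 3 h at 37 °C, followed by LiveBLAzer substrate loading.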

[18] = target: Beta-2 adrenergic receptor (Homo sapiens) (UniProt P07550); experiment: Adrenergic beta2 receptor (ADRB2) small molecule antagonists, cell-based qHTS assay (AID 1963592); note: nearly all actives have a fitted effect of over 50% in size; note: potency is the fitted concentration of half-maximal effect
Beta-2 adrenergic receptor (Homo sapiens), sequence (P07550 whole entry, looked up): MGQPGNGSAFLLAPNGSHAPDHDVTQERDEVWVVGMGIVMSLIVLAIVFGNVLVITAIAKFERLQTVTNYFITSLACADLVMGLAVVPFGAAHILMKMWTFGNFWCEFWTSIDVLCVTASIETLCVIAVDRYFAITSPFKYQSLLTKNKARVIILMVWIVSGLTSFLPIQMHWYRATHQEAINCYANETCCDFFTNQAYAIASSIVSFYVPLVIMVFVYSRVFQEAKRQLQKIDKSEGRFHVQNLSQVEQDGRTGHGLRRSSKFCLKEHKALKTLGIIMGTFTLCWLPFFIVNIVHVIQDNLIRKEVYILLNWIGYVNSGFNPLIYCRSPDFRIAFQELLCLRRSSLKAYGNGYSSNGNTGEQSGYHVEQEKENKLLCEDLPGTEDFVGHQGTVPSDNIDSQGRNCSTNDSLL
Summary of the method: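 Cells (CHO, stable ADRB2 overexpression) incubated 18-20hr at 37C; compounds added from DMSO; agonist mix (1nM isoproterenol, 100uM IBMX, 25uM Ro-20-1724) added; 0.5hr RT; d2-cAMP and anti-cAMP-cryptate added; 1hr RT; 665/615 nm read.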

[19] = target: D(2) dopamine receptor (Homo sapiens) (UniProt P14416); experiment: Dopamine D2 receptor (DRD2) small molecule agonists, cell-based qHTS assay (AID 1963594); note: nearly all actives have a fitted effect of over 35% in size
D(2) dopamine receptor (Homo sapiens), sequence (P14416 whole entry, looked up): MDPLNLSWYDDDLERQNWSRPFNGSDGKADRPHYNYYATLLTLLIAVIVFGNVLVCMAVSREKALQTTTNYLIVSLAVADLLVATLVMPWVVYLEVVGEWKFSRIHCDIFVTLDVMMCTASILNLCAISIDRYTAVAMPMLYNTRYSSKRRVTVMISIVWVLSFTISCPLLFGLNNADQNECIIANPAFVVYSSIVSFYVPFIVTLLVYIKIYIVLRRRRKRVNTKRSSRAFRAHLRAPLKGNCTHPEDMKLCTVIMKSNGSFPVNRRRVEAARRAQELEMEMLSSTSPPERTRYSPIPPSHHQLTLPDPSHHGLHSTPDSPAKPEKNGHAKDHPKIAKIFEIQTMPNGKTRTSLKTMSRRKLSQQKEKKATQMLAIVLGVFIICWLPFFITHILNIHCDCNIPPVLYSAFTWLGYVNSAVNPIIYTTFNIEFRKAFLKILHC
Summary of the method: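 cAMP accumulation in DRD2-HEK293 cells measured by HTRF after 1 h detection; compounds added 10 min before NKH477 (200nM […]) forskolin-analogue stimulation, 30 min at room temperature, with Ro20-1724 present at 0.1 mM final.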

[20] = target: D(2) dopamine receptor (Homo sapiens) (UniProt P14416); experiment: Dopamine D2 receptor (DRD2) small molecule antagonists, cell-based qHTS assay (AID 1963595; active = well fitted inhibition curve with a large enough effect in the signal ratio in the repeat runs, with a control signal flat; the % refers to the signal ratio)
Summary of the method: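 Antagonism was scored as restored cAMP in HEK293-DRD2 cells. These cells were stimulated with 200 nM NKH477 and 12 nM quinpirole for 30 min at room temperature, in the presence of 0.1 mM Ro20-1724.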

Measured: Potency

Cc1ccc(NC(N)=O)cc1
inactive: all assays above

O=C(OOC(=O)c1ccccc1)c1ccccc1
inactive: all assays above

OCC(CO)(CO)COCC(CO)(CO)CO
not listed: [19]
inactive: all other assays above

CC1c2ccccc2CN1NC(=O)c1ccc(Cl)c(S(N)(=O)=O)c1 (centres undefined)
inactive: all assays above

CN(C)C(=O)Nc1ccc(Oc2ccc(Cl)cc2)cc1
not listed: [18]
inactive: all other assays above

CCN(CC)C(=O)Nc1ccc(OCC(O)CNC(C)(C)C)c(C(C)=O)c1 (centres undefined)
active: [18] 47.3 nM
not listed: [19]
inactive: all other assays above

O=Cc1ccc(F)c(Br)c1
inactive: all assays above

CCO[Si](OCC)(OCC)OCC
inactive: all assays above

C=CCOc1c(Br)cc(C(C)(C)c2cc(Br)c(OCC=C)c(Br)c2)cc1Br
inactive: all assays above

CCCCCCCCCCCCCCCCC(=O)O
not listed: [19]
inactive: all other assays above

Cc1c(N)cccc1Cl
not listed: [19]
inactive: all other assays above

Clc1cc(Cl)nc(Cl)n1
not listed: [19]
inactive: all other assays above

C=C(C)CCO
inactive: all assays above

CCOC(=O)C(C)O (centres undefined)
inactive: all assays above

CC/C=C\CCCCO
inactive: all assays above
